# Experimental data taken from ChEMBL document CHEMBL3988442, “University of Dundee, Small-Polar-MMV Screening Library” (2021).
# For some assays here: Results with a measured potency or affinity are listed apart.
# Legend:
# Parameters in all cases: scale not given: direction of the effect not stated beside the values
# [1] = target: Protein translocase subunit SecA (Escherichia coli (strain K12)) (UniProt P10408); assay: Assay to Identify E. coli SecA ATPase Inhibitors; assay type: functional; settings: 30 µM
# [2] = target: T1, Ubiquitin-activating enzyme e1, putative (Leishmania donovani (strain BPK282A1)) (UniProt E9BSI1); assay: Leishmania donovani Ubiquitin Activating Enzyme (LdE1); assay type: functional; settings: 30 µM
# T1 sequence (whole entry): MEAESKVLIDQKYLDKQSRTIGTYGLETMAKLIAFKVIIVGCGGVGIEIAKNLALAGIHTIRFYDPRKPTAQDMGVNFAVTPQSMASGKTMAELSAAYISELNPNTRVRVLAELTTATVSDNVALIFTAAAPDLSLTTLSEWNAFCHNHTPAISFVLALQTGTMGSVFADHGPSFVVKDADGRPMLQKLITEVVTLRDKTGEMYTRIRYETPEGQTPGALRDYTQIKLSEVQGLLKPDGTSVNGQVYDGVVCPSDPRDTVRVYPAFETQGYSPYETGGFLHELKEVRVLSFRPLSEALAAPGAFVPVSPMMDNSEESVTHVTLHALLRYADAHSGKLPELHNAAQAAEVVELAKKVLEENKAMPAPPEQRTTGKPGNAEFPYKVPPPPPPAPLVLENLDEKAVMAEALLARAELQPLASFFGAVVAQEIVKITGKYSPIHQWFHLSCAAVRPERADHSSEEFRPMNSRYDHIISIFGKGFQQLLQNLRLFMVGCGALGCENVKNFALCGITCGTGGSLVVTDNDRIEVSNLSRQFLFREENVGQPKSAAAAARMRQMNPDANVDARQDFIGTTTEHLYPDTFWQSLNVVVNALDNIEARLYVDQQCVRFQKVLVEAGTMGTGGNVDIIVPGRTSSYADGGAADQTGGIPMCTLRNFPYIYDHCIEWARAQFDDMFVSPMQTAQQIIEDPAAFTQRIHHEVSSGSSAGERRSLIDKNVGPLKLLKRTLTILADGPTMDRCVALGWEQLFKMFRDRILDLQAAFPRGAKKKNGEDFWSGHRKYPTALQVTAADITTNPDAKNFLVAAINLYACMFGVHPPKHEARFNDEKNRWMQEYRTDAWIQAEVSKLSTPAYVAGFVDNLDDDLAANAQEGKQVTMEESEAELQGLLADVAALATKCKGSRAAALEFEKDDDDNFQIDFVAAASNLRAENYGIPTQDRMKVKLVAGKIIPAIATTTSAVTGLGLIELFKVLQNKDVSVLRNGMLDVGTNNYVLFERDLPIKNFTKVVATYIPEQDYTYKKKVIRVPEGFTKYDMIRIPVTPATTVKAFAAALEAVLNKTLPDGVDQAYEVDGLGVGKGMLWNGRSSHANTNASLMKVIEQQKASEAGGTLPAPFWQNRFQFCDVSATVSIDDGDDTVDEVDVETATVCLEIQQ
# [3] = target: Sialic acid-binding Ig-like lectin 9 (Homo sapiens) (UniProt Q9Y336); assay: Hs-Siglec9 ALPHAscreen SOP 20170721; settings: 10 µM
# Trypanosoma cruzi = assay: Trypanosoma cruzi phosphomannomutase and mannose-1-phosphate guanylyltransferase assay; assay type: functional; settings: 10 µM
# [4] = target: T2, Arginase-2, mitochondrial (Homo sapiens) (UniProt P78540); assay: in vitro enzyme assay to detect the production of urea directly proportional to the activity of Arginase II; assay type: functional; settings: 33.3 µM; also: in the data most compounds retested in dose-response had high values
# T2 sequence (whole entry): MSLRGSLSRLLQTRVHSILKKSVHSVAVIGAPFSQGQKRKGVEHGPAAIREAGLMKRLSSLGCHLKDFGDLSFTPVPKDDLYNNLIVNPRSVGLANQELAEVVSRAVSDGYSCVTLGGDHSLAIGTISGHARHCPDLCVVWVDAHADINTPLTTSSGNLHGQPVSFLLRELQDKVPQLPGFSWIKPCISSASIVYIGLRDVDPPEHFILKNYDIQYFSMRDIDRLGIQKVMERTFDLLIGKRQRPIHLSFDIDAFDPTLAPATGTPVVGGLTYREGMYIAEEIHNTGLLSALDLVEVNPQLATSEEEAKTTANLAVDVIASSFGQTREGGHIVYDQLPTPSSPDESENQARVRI
# [5] = target: T3, Proteasome subunit beta (Trypanosoma cruzi) (UniProt O96673); assay: Trypanosoma cruzi proteasome chymotrypsin-like activity (TcProtChymo) assay.; also: in the data most compounds retested in dose-response had high values; assay type: functional; settings: 9.37 µM
# T3 sequence (whole entry): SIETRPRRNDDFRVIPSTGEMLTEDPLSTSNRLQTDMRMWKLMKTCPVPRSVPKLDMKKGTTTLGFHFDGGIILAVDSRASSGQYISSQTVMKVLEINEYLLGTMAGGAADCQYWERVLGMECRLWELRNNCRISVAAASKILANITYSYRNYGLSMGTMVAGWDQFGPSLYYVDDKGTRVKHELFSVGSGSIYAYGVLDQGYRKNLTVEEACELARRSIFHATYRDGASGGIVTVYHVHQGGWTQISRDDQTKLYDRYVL
# Homo sapiens = species on record: Homo sapiens; assay: To identify inhibition of the IFN signalling (Jak-Stat) pathway via expression of an eGFP reporter gene under the control of an IFN-stimulated response element (ISRE) containing MxA promoter.; assay type: functional; settings: 30 µM
# [6] = target: T4, Tyrosyl-tRNA synthetase, putative (Trypanosoma cruzi (strain CL Brener)) (UniProt Q4DSP6); assay: Trypanosoma cruzi tyrosyl tRNA synthetase (TcYRS) _High Tyrosine SOP; assay type: functional; settings: 30 µM; also: in the data most compounds retested in dose-response had high values
# T4 sequence (whole entry): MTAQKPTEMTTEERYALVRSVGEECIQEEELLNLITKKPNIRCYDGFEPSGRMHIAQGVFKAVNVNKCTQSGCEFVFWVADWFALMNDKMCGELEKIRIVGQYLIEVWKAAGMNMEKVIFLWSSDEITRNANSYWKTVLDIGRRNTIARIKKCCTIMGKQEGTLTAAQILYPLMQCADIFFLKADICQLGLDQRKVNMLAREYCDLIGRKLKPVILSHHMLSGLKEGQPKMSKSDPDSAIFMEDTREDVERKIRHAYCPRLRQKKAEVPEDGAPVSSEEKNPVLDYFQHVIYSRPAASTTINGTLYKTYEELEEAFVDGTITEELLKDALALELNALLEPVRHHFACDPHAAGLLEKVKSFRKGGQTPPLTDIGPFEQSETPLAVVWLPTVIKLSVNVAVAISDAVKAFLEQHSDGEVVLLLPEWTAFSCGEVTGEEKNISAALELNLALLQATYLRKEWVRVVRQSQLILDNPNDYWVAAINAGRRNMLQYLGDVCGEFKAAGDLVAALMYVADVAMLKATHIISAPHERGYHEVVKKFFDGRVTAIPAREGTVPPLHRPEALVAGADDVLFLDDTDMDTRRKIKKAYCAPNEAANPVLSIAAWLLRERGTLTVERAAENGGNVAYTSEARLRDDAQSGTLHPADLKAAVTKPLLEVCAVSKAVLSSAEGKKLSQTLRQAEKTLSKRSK
# [7] = target: T4, Tyrosyl-tRNA synthetase, putative (Trypanosoma cruzi (strain CL Brener)); assay: Trypanosoma cruzi tyrosyl tRNA synthetase (TcYRS) SOP; assay type: functional; settings: 30 µM
# [8] = target: Chromo domain-containing protein 1 (Saccharomyces cerevisiae (strain ATCC 204508 / S288c) (Baker's yeast)) (UniProt P32657); assay: ScCHD-1 Enzyme Inhibition Assay; assay type: functional; settings: 30 µM; also: in the data most compounds retested in dose-response had high values
# Sequence of Chromo domain-containing protein 1 (Saccharomyces cerevisiae (strain ATCC 204508 / S288c) (Baker's yeast)) (P32657 whole entry, the tested form may be a part): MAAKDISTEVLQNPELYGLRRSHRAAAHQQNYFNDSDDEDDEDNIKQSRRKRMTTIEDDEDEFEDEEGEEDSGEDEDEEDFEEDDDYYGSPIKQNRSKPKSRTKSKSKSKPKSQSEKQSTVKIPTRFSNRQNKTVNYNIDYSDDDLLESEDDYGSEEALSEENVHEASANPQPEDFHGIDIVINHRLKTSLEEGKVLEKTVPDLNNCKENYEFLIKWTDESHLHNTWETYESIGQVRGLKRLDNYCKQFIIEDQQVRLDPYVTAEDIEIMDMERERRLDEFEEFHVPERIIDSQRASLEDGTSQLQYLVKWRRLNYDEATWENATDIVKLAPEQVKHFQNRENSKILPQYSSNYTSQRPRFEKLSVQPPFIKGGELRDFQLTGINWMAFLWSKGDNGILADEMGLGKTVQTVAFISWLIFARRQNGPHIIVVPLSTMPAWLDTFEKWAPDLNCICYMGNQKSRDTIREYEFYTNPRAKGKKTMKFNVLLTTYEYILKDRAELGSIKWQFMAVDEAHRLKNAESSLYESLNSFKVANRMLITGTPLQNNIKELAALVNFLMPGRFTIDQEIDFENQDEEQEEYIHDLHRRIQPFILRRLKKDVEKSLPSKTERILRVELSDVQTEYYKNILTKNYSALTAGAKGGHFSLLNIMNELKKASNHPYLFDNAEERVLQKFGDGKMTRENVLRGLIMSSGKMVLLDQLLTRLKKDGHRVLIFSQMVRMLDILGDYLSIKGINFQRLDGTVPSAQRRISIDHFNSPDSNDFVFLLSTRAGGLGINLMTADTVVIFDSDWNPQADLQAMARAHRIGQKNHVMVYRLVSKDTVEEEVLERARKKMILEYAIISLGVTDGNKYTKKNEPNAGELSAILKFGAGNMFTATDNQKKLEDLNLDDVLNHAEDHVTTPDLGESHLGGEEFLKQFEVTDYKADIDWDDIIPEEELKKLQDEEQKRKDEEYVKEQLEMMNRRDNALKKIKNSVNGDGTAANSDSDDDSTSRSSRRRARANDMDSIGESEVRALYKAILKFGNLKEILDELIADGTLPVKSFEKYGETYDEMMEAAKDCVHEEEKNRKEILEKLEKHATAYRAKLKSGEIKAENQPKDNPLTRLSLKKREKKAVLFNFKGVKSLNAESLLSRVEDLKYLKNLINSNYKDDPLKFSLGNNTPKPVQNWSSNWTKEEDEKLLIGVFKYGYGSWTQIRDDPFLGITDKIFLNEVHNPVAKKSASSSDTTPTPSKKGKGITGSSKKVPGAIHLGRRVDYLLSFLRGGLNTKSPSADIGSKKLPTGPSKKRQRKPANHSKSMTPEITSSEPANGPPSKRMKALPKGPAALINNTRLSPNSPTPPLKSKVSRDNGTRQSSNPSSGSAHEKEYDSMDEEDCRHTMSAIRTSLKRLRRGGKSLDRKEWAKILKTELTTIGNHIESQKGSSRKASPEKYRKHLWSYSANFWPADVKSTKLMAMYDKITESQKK
# Sequence of Sialic acid-binding Ig-like lectin 9 (Homo sapiens) (Q9Y336 whole entry): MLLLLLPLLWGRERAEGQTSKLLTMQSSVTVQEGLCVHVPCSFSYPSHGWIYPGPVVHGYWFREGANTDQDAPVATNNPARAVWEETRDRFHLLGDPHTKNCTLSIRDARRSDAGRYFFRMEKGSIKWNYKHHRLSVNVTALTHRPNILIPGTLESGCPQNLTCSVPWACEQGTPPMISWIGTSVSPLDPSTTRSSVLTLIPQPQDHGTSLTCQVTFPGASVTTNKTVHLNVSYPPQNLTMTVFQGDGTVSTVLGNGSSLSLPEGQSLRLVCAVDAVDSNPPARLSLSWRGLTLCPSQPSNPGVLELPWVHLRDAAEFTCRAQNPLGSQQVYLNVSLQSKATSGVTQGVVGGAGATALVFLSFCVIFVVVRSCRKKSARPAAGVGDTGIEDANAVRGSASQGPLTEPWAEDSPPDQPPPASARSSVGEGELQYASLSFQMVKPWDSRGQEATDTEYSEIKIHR
# Sequence of Protein translocase subunit SecA (Escherichia coli (strain K12)) (P10408 whole entry): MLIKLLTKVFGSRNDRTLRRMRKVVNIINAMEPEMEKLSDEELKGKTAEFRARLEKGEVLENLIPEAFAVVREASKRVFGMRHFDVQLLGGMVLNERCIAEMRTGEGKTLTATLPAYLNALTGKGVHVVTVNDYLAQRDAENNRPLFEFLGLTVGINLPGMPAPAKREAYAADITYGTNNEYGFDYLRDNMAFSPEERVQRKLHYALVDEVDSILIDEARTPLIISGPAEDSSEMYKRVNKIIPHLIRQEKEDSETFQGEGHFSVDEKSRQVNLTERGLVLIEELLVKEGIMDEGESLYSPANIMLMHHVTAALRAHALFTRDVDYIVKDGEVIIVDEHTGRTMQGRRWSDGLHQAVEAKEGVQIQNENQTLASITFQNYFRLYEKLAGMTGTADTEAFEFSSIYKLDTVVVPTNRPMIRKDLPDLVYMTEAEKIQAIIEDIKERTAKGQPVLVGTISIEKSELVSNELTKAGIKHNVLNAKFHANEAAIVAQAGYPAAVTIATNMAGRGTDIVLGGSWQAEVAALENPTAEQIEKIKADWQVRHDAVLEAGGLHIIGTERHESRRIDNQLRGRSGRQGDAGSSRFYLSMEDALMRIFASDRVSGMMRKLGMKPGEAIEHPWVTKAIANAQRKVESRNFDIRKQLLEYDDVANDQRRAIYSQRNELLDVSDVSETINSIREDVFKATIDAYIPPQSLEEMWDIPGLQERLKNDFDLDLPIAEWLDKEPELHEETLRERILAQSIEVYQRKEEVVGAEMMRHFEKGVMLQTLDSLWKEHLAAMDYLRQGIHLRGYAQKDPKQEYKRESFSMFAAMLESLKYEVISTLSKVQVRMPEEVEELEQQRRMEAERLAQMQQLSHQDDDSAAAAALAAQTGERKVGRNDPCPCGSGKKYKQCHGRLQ
Structure (SMILES),Percent Effect [1] [%],Percent Effect [2] [%],Percent Effect [3] [%],Percent Effect (Trypanosoma cruzi) [%],Percent Effect [4] [%],Percent Effect [5] [%],Percent Effect (Homo sapiens) [%],Percent Effect [6] [%],Percent Effect [7] [%],Percent Effect [8] [%]
Cc1nc(C)c(C(=O)NCCNc2ncccc2C#N)s1,-0.152,31.2,1.1,5.41,-5.94,18.4,7.44,6.86,28.2,-11.7
Cc1noc(C)c1C(=O)NCc1ccc(N2CCOC(C)C2)nc1 (stereo not given),-2.58,21.3,-1.63,-0.402,-0.887,12.5,9.59,2.63,15.4,-13.6
CN(C)CCOCC1CN(Cc2ccsc2)Cc2ccnn2C1 (stereo not given),-2.84,-1.3,1.33,-3.41,-1.62,2.21,-1.71,1.58,2.56,0.0554
COCc1nc(C(=O)NS(=O)(=O)c2ccc(C)cc2C)cs1,-3.05,0,4.98,1.97,4.1,-6.23,-17.6,2.39,1.21,-0.274
Cc1cccc(C(=O)N2CCCCC2c2ccc(CN(C)C)cc2)n1 (stereo not given),-1.58,18.9,3.59,5.92,27.6,21.2,5.13,9.04,14.6,-6.07
c1cnn(CC2CCCN2Cc2nc(-c3ccoc3)no2)c1 (stereo not given),-4.7,5.33,2.88,3.41,-4.88,10.3,-9.56,4.74,7.69,-12.5
c1cnc(N2CCC3(CC2)CN(CC2CC2)c2ccccc23)nc1,-2.71,-9.09,0.418,2.81,-2.28,-0.0858,15,33.8,20,9.61
CS(=O)(=O)NCc1cc2n(n1)CCCN(Cc1cccc(C#N)c1)C2,-4.38,8.11,22.8,7.47,10.8,13,18.6,7.98,19.5,88
NC(=O)CC1CCN(C(=O)NCc2ccccc2-n2cccn2)CC1,-5.04,21.3,5.25,-0.602,-1.77,9.41,15,7.89,15.4,-10.3
COCC1CN(Cc2ccsc2)Cc2nn(C)cc21 (stereo not given),-4.97,6.49,-3.38,-7.11,2.83,20.9,13.5,3.68,0,2.62
CC(C)(O)CN1CCN(C(=O)c2cc(Cl)cc3cccnc23)CC1,-3.15,-5.13,5.39,2.54,6.15,9.13,-3.27,2.39,1.21,-5.6
O=C(c1cc[nH]n1)N1CCCC(c2cccc(-n3ccnc3)n2)C1 (stereo not given),-1.25,12,2.15,-1.77,4.42,8.05,13.7,5.29,12.5,-21.6
Cc1nc([C@@H]2C[C@@H]3CCN(C(=O)Cc4ccsc4)C[C@H]3O2)no1,-3.1,-1.3,-5.06,-3.21,-1.62,10.5,-23.3,-1.58,0,-2.29
Cc1ccc2oc(C(=O)N3CCCC(c4noc(C)n4)C3)cc2n1 (stereo not given),-2,5.13,1.38,-3.66,4.51,3.84,11,4.31,8.43,-2.57
CC(=O)N1CCC2(CCCN(Cc3ccc(Cl)c(C(F)(F)F)c3)C2)C1 (stereo not given),-6.95,3.9,-5.84,1.07,-1.22,1.15,-5.5,-8.95,10.3,0.22
O=C(Cc1ccccc1Cl)N1CCCC(n2cncn2)C1 (stereo not given),-7.8,5.13,0.737,-2.91,4.51,-2.65,22.2,2.39,8.43,1.66
O=C(c1ccc(OCC2CC2)nc1)N1CCCC(n2ccnc2)C1 (stereo not given),-2.4,12.8,-6.85,2.72,6.97,9.64,5.6,8.13,22.9,-4.73
C1CC(CN2CCOCC3(CCN(C4CCOCC4)C3)C2)CCO1 (stereo not given),-5.96,9.09,-7.57,6.13,-6.88,13.7,3.41,6.84,10.3,0.2
Cc1cnn(CC2CN(CC(=O)NCCc3cccs3)CCO2)c1 (stereo not given),-3.45,0,6.55,-4.62,0.887,3.48,9.62,4.74,-2.56,-0.407
N#Cc1c(C2CC2)cc(-c2ccc(O)cc2)nc1N,-6.18,2.7,3.32,-1.46,4.54,23.6,48.6,-0.532,7.32,-2.85
O=S(=O)(CCCN1CCCC1Cn1cncn1)c1ccccc1 (stereo not given),1.87,26,-0.0999,1.49,-4.71,17.4,2.97,9.8,21.2,-10.1
Cc1c(O)oc(-c2ccc(Br)cc2)nc1=O,-4.74,-73.3,-12.4,2.96,-4.87,12.6,12.7,3.17,15,-18.8
COc1ccc(OC)c(C2CCN(Cc3nc(C)n4ccccc34)C2)c1 (stereo not given),-4.56,-2.7,16.9,2.81,17.1,17.8,17.9,13.3,26.8,-3.48
